ALOX12 inh: blocks human arachidonate 12S-lipoxygenase. purified 12hLO, xylenol orange hydroperoxide absorbance. 580,000 compounds, 1.1% hits. Potency, µM (titrated, usually from 108 µM), most hits filed as inhibitors
Target sequence (P18054 whole entry, looked up): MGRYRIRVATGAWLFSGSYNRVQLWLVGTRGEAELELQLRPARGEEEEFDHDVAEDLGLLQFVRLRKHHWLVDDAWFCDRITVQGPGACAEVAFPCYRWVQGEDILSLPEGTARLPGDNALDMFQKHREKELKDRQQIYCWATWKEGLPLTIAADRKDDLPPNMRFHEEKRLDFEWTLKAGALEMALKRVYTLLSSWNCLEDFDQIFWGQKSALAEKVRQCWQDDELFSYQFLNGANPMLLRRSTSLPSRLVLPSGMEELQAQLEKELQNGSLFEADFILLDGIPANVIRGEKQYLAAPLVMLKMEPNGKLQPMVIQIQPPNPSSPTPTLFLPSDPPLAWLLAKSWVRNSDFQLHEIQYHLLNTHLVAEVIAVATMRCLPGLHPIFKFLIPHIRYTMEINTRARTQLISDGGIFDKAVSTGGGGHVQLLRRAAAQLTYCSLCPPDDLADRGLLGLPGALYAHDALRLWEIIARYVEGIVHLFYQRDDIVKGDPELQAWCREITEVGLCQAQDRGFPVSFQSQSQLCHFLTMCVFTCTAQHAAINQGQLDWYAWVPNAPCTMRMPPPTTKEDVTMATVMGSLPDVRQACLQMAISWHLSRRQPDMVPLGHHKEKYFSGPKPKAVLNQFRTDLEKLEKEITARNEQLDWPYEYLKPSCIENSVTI
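Purified human 12hLO (150 nM final) in 25 mM Hepes, 0.01% Triton X-100, pH 7.0 was preincubated 15 min at room temperature with compound. Then 40 uM arachidonic acid was added, 30 min. Hydroperoxide was read by Fe-XO absorbance ratio 573/405 nm.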
TDP1 cell CPT: DT40-hTDP1 cell growth loss with CPT | chicken DT40 Tdp1-/-;hTDP1 cells + 20 nM CPT, ATP luminescence, 48 h | Potency, µM (top dose mostly 46.2 µM), usual class: inhibitors | 420,000 compounds, 12% hits; further: nearly all actives have a fitted effect of over 55% in size
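Chicken DT40 Tdp1-/- cells complemented with human TDP1, 400 cells/well, exposed to compounds plus 20 nM camptothecin for at least 48 h at 37 C; viability read as ATP content by CellTiter-Glo luminescence.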
TDP1 cell noCPT: qHTS for Inhibitors of human tyrosyl-DNA phosphodiesterase 1 (TDP1): qHTS in cells in absence of CPT; Potency, µM (top dose mostly 46.2 µM), usual class: inhibitors; 420,000 compounds, 15% hits; DT40 Tdp1-/- hTDP1 cells, no CPT, ATP luminescence, 48 h; further: nearly all actives have a fitted effect of over 55% in size
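Readout: luminescence from CellTiter-Glo after 30 min in the dark at RT. Cells: DT40 Tdp1-/- with stable hTDP1, 400/well. Exposure: compounds alone, ≥48 hr, 37 °C.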
HT1080 IDH1KD tx: HT-1080 IDH1 knockdown cell toxicity (counter line); HT-1080 IDH1 knockdown viability, ATP luminescence, 48 h; Potency, µM (series often up to 46.1 µM), actives largely listed as cytotoxic; 360,000 compounds, 2% hits
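HT-1080-IDH1KD cells (IDH1 knocked down), 750/well in RPMI with 5% FBS, treated with compound 48 h at 37 degrees C. Viability by CellTiter-Glo luminescence, normalised to DMSO and no-cell wells; concentration-response curves classed.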
IL-1B inflam inh: inhibitors of inflammasome signaling (IL-1 beta secretion) | THP-1 LPS/ATP IL-1B secretion, AlphaLISA, 16 h; hits give low values | activity change, % at 57.5 µM | 360,000 compounds, 4.7% hits; in the data active means activity change below about -50%; inconclusive means mostly about -30% to -49%
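Secreted IL-1B measured by AlphaLISA bead assay after 16 h compound exposure of THP-1 cells; compounds (final up to 57.5 uM) added 1 h before LPS (250 ng/mL) and ATP (1.25 mM) stimulation; lower signal means less secretion.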
HT1080-NT tox: kills 2HG-producing HT-1080-NT fibrosarcoma cells. Potency, µM (titrated, usually from 46.1 µM), usual class: cytotoxic. 360,000 compounds, 1.6% hits. HT-1080-NT fibrosarcoma viability, CellTiter-Glo ATP luminescence, 48 h. AID 686970;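 further: NT is the 2HG producing partner of a matched IDH1 knockdown line; nearly all actives have a fitted effect of over 55% in size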
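A 48-hour cytotoxicity screen used HT-1080-NT cells plated 2 hours before compound delivery. ATP-based CellTiter-Glo luminescence measured viability, normalized to DMSO and no-cell controls.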
Numbers stand for hits; i = inactive; ? = inconclusive; nt = no result shown; [ ] = remark or other dose. This excerpt belongs to a sample that is enriched for hits. Unless noted, the call rests on the fitted dose curve; in most records, active means well fitted curve in the direction sought with a large enough effect; inconclusive means small, poorly fitted or top-dose-only effect, or another doubt; inactive means no such curve, though single readings can be large; an effect the other way counts as inactive or inconclusive.

SMILES	ALOX12 inh	TDP1 cell CPT	TDP1 cell noCPT	HT1080 IDH1KD tx	IL-1B inflam inh	HT1080-NT tox
COc1ccccc1Cc1c(C2CCCCC2)nc2c3ccccc3ccn12	i	?	?	i	i	i
CC(C)CNC(=O)c1coc(COc2ccc3c(c2)C(c2ccccc2)N(C(=O)C(C)C)CC3)n1 (stereo not drawn)	i	nt	nt	nt	nt	nt
O=C(O)Cn1cc2c(n1)CCCC2	20µM	i	i	i	i	i
COc1cc(OC)cc(C(=O)NNC(=O)CCNC(=O)c2ccc(Br)cc2)c1	i	i	i	i	i	i
COc1ccc(O)c(/C=N/NC(=S)Nc2cccc(S(=O)(=O)N(C)C)c2)c1	?	6.5µM	6.5µM	?	-63	i
O=C(O)CN1C(=O)/C(=C\C(Br)=C\c2ccccc2)SC1=S	35µM	?	?	?	?	?
O=C(COC(=O)CNC(=O)c1ccccc1)NC(=O)NC1CCCCC1	i	i	i	i	i	i
CCOC(=O)c1sc2nc(-c3ccco3)c3c(c2c1N)CC(C)(C)OC3	?	21µM	21µM	i	-53	i
CCCCn1c(=O)c2ccccc2n2c(=S)[nH]nc12	6.31µM	i	i	i	i	i
CCOc1cc(CN2CCN(c3ncccn3)CC2)ccc1OC	i	i	i	i	i	i
CCN(CC)C(=O)Cn1c(=O)cc(C)c2c(C)nn(-c3cccc(Cl)c3C)c21	i	15µM	12µM	nt	nt	nt
O=C(Nc1ccc(Br)cc1)c1cccn1-c1ncc(C(F)(F)F)cc1Cl	?	16µM	?	11µM	i	?
CCN(Cc1ccccc1)C(c1ccc(C)cc1)c1nnnn1C(C)(C)CC (stereo not drawn)	i	?	13µM	?	i	i
CS/C(N)=N/N=C/c1cc(Br)cc(Br)c1O	i	?	16.4µM	i	i	i
O=C(CS(=O)(=O)c1ccccc1)Nc1nnc(C(F)(F)F)s1	i	i	i	i	i	i
O=C(Nc1ccc(F)cc1)N1CCCN(c2ccc(C(F)(F)F)cn2)CC1	?	?	?	?	i	i
Cc1cnc(NC(=O)CSc2nnc(Cc3ccccc3)o2)s1	i	?	?	4.5µM	i	4.5µM
CCOc1ccc(NC(=O)c2cc(C)nc3c2c(C)nn3-c2ccc(C)cc2)cc1	i	?	i	nt	nt	nt
Cc1ccc(-n2c(=O)c3oc4ccccc4c3n(Cc3cccc(F)c3)c2=O)cc1C	i	26µM	?	nt	nt	nt
CCOc1cc(C)c(C(C)C)cc1S(=O)(=O)n1ccnc1C(C)C	i	nt	nt	nt	nt	nt
COc1cccc(C(=O)Nc2ccc(-c3nnc(-c4ccco4)o3)cc2)c1	i	?	10µM	?	i	i
Cc1nc2ccn(Cc3ccco3)c(=O)c2cc1C(=O)N1CCN(c2ccccc2F)CC1	i	?	?	nt	nt	nt
CCOC(=O)c1cc2ccccc2n1CCN(CC)CC	i	i	i	i	i	i
O=C(Nc1ccc(NS(=O)(=O)c2ccccc2)cc1)c1ccc(Cl)cc1	i	i	i	i	i	i
NC(=O)C1CCN(C2=C(NS(=O)(=O)c3ccccc3)C(=O)c3ccccc3C2=O)CC1	i	i	?	i	i	i
SMILES	ALOX12 inh	TDP1 cell CPT	TDP1 cell noCPT	HT1080 IDH1KD tx	IL-1B inflam inh	HT1080-NT tox
CNC(=O)[C@H](Cc1ccccc1)NC(=O)[C@H](CC(C)C)[C@H](CSc1cccs1)C(=O)NO	i	nt	nt	nt	nt	nt
CCc1cc(C(c2ccc(OC)cc2)N2CCOCC2)c(NC(=O)c2ccco2)s1 (stereo not drawn)	7.08µM	nt	nt	nt	nt	nt
CCCCCNC(=O)c1cn(CC)c2cc(N3CCN(C)CC3)c(F)cc2c1=O	i	i	?	?	-85	16µM
CCc1ccc2nc(N(CCN(C)C)C(=O)c3ccc4ccccc4c3)sc2c1	nt	?	i	i	-54	i
Cc1ccc(N(CC(=O)N[C@H]2C[C@@H]3OCC[C@H]23)S(C)(=O)=O)cc1	i	nt	nt	nt	nt	nt
O=C(O)c1cc(-c2ccc3c(c2)OCCO3)cc(S(=O)(=O)N2CCOCC2)c1	i	nt	nt	nt	nt	nt
CCc1c(C)sc2nc(SCC(=O)Nc3cc(C)on3)n(CCOC)c(=O)c12	i	?	1.16µM	i	i	i
O=C(c1ccco1)N1CCC[C@H]1c1nc(-c2ccc(F)cc2)no1	i	nt	nt	nt	nt	nt
CC(=O)N1c2ccc(Cl)cc2C2C=CCC2C1c1cccc2ccccc12 (stereo not drawn)	nt	23.1µM	?	?	?	?
COc1ccc(N2CCN(C(=O)CCNS(=O)(=O)c3ccc4c(c3)CCN4C(=O)C3CC3)CC2)cc1	i	13µM	18µM	nt	nt	nt
COC(=O)c1c(NC(=O)C2COc3ccccc3O2)sc2c1CCN(Cc1ccccc1)C2 (stereo not drawn)	i	16µM	21µM	i	i	i
Cc1ccc(Cn2c(CN3CCN(c4ccccc4)CC3)nc3c2c(=O)n(C)c(=O)n3C)cc1	i	nt	nt	nt	nt	nt
CCOC(=O)c1c(-n2cnnn2)sc2c1CCCC2	i	i	i	i	i	i
COC(=O)CCn1c(C)cc(C(=O)COc2ccccc2C(N)=O)c1C	i	21µM	23µM	?	-99	i
Cc1ccc(NC(=O)N2CCN(c3nnc(C)c4c(C)n(-c5ccccc5)nc34)CC2)cc1Cl	?	i	i	nt	nt	nt
Cc1ccccc1C1=NOC2CN(C(=O)c3ccc4c(c3)OCO4)CC12 (stereo not drawn)	i	nt	nt	nt	nt	nt
Cc1ccccc1N1CCN(c2ncnc3c2cnn3Cc2ccc(Cl)cc2)CC1	i	13µM	13µM	i	?	i
COCCN(Cc1nccs1)C(=O)c1oc2ccc(C)cc2c1C	i	nt	nt	nt	nt	nt
C/C(=N\Nc1nc(C(C)(C)C)cs1)c1ccc(O)cc1	i	i	18.4µM	i	i	i
Cc1cnc(NC(=O)Cc2ccccc2Cl)s1	i	3.3µM	3.3µM	i	i	i
O=C(Cc1ccsc1)N1CCC2(CC1)CC(N1CCCCC1)CCO2 (stereo not drawn)	i	nt	nt	nt	nt	nt
COC(=O)c1ccc(NC(=S)NC2CC3CCC2C3)cc1 (stereo not drawn)	?	18µM	21µM	?	i	?
CCOCCn1ccc2c(OCC(=O)Nc3ccccc3OC)cccc2c1=O	?	?	?	i	-60	?
COC(=O)c1ccccc1NC(=O)c1nc(S(=O)(=O)Cc2ccccc2)ncc1Cl	i	2.91µM	1.3µM	i	i	i
CC(C)CN1C(=O)NC(NS(=O)(=O)c2ccc(N)cc2)(C(F)(F)F)C1=O (stereo not drawn)	i	i	i	i	i	i
Cc1nnc(NC(=O)CCS(=O)(=O)c2ccccc2)s1	i	16µM	?	?	-93	?
O=C(NCCc1ccc(Cl)cc1)C(=O)NCC(c1ccco1)S(=O)(=O)c1ccc(Cl)cc1 (stereo not drawn)	i	16µM	13µM	nt	nt	nt
CCc1ccc(OCC(=O)N/N=C(\C)c2ccc3c(c2)OCCO3)cc1	?	i	i	i	i	i
COc1ccc2cc(C(=O)NCc3ccco3)c(=O)oc2c1	i	i	i	i	i	i

Screening results: PubChem BioAssay, National Center for Advancing Translational Sciences (NCATS)
